About 540 (0.62%) of roughly 87,000 compounds were called active. This is one part of a sample in which actives are shown more often than they occur. The rule behind the calls is not given here. Measured potencies and affinities stand elsewhere.
Experiment: MT1-MMP gene expression reporter suppression – cell-based, luciferase reporter, luminescence (AID 618);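 note: actives suppress MT1-MMP promoter-driven transcription so potencies describe inhibitors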
Conditions: MT1-MMP promoter luciferase reporter cells

Row | Compound | outcome
1 | c1ccc(Nc2ccccn2)cc1 | inactive
2 | Cc1nc2ccccc2n1CC(=O)OCC(=O)Nc1ccc2c(c1)OCCO2 | inactive
3 | Cc1oc2ccc(O)cc2c1C(=O)OC(C)C | inactive
4 | Cc1c(C(=O)N2CCN(S(C)(=O)=O)CC2)oc2ccccc12 | inactive
5 | CCOc1ccccc1NC(=O)CN(c1ccc(C)cc1)S(=O)(=O)c1c(C)noc1C | inactive
6 | CCCCOc1ccc(CN2CCC(O)CC2)cc1 | inactive
7 | Cc1nn2c(-c3ccc(Cl)cc3)nnc2s1 | inactive
8 | c1ccc2nc3c(nc2c1)sc1nc2ccccc2n13 | inactive
9 | CCCOc1ccccc1C1CC(=O)NC2=C1C(=O)CCC2 (centres undefined) | inactive
10 | O=S(=O)(N1CCOCC1)n1nnc2ccccc21 | inactive
11 | Cc1ccc(N(C(C)C(=O)N2CCC(C)CC2)S(C)(=O)=O)cc1C (centres undefined) | inactive
12 | O=C(Nc1cnccn1)c1ccncc1 | inactive
13 | Clc1c(CSc2nc3ccccc3o2)nc2sccn12 | inactive
14 | CCOC(=O)C1=NN(c2ccc(Cl)cc2)C(c2ccccc2)CC1=O (centres undefined) | inactive
15 | CNC(=O)CCc1nc(-c2ccc(C(C)(C)C)cc2)no1 | inactive
16 | COc1cc(-c2nc(S(=O)(=O)c3ccc(C)cc3)c(N(C)C)o2)cc(OC)c1OC | inactive
17 | COc1ccc2c(c1)Sc1ccccc1N2CCN(C)C | active
18 | CCN(CC)c1ccc2c(c1)OC(N)=C(C#N)C2c1cccnc1 (centres undefined) | active
19 | Oc1ccc(Nc2nc3ccccc3nc2Nc2ccc(O)cc2)cc1 | inactive
20 | CCN(CC)CCOC(=O)c1cccc(Cl)c1 | inactive
21 | COC(=O)c1ccccc1S(=O)(=O)Nc1ccc(OC)nc1 | inactive
22 | COc1ccccc1-c1cc(C(F)(F)F)nc(S(=O)(=O)CCCC(=O)N2CCCCC2C)n1 (centres undefined) | inactive
23 | CCOc1ccc(OCc2ccc(C(=O)N3CCCC3)o2)cc1 | inactive
24 | COc1ccc(-c2cc(C(F)(F)F)nc(S(C)(=O)=O)n2)cc1 | inactive

Row | Compound | outcome
25 | CCOC(=O)C(C(=O)OCC)=C1OC(=O)c2ccccc21 | inactive
26 | COc1ccc(/C=N/n2cnnc2SCc2ccccc2)cc1 | inactive
27 | CN(C)c1ccc(N/C=C/C(=O)C(C)(C)C)cc1 | inactive
28 | COc1ccccc1-c1cc(C(F)(F)F)nc(S(=O)(=O)CCCC(=O)O)n1 | inactive
29 | Cc1oc(-c2nc3ccccc3n2C)cc1C(=O)c1ccccc1 | active
30 | c1ccc(-n2nnnc2SCc2ccccn2)cc1 | inactive
31 | O=C(Nc1ccc2c(c1)OCCO2)C1CCCN(c2ncccn2)C1 (centres undefined) | active
32 | O=Cc1ccccc1OCCOc1ccccc1C=O | inactive
33 | COc1cc(C)c(Cl)cc1S(=O)(=O)n1cnc(C)c1 | inactive
34 | C/C(=N\NC(=O)C1COc2ccccc2O1)c1cccs1 (centres undefined) | inactive
35 | Cc1cc(C)c(S(=O)(=O)N2CCCCC2)c(C)c1-n1ncnn1 | inactive
36 | C=CCc1c(C)c(C#N)c2nc3ccccc3n2c1N1CCN(C)CC1 | inactive
37 | Cc1cc(C)n(C(=O)c2nn(C)c(C)c2[N+](=O)[O-])n1 | inactive
38 | COC(=O)c1ccc(OC)c(CSc2nnc(-c3ccc(C(C)(C)C)cc3)o2)c1 | inactive
39 | Cc1c(NC(=O)c2ccccc2)c(=O)n(-c2ccccc2)n1C | inactive
40 | COc1cccc(N2CCN(c3ncnc4c3[nH]c3ccccc34)CC2C)c1 (centres undefined) | inactive
41 | Cn1c(/C=C/c2ccc([N+](=O)[O-])o2)nc2ccccc2c1=O | active
42 | COc1ccc(-c2cc3nc4n(c(=O)c3s2)CCOC4)cc1 | inactive
43 | Nc1ccc2c(c1)C(=O)C(=O)c1ccccc1-2 | active
44 | Cc1cc(C)n(-c2ccc(C(=O)Nc3nc4ccccc4s3)cc2)n1 | inactive
45 | CCOC(=O)c1sc2nc(-c3ccco3)c3c(c2c1N)CC(C)(C)OC3 | inactive
46 | COc1ccccc1CN1CCSCC1 | inactive
47 | COc1cc(C2C(C#N)=C(C)NC3=C2C(=O)c2ccccc23)cc(OC)c1OC (centres undefined) | active
48 | CCN(CC)c1ccc(NC(=O)c2cnc3ccccn3c2=O)c(C)c1 | inactive

Row | Compound | outcome
49 | CCn1c(=O)c2c3c(sc2n(C)c1=O)CCC3 | inactive
50 | Cc1ccc(O)c(C(=O)CC(=O)c2cccc(F)c2)c1 | inactive
51 | COc1ccc(C2=NOC(C(=O)NCc3cccs3)C2)cc1 (centres undefined) | inactive
52 | COCCn1c(=S)[nH]c2cc(C(=O)NCC3CCCO3)ccc2c1=O (centres undefined) | inactive
53 | Cc1ccc2c(c1)C(N1CCCC1=O)CC(c1ccco1)N2 (centres undefined) | active
54 | CC1CCCc2sc3nc(N4CCN(CCO)CC4)n4ncnc4c3c21 (centres undefined) | inactive
55 | CCCOC(=O)c1ccc(Oc2c(-c3ccc(OC)cc3O)n[nH]c2C)cc1 | inactive
56 | O=c1oc2ccccc2n1CCCOc1ccccc1 | inactive
57 | CCOC(=O)C1CCN(C(=O)CN(c2cccc(C(F)(F)F)c2)S(C)(=O)=O)CC1 | inactive
58 | Cc1ccc(N/C=C/C(=O)c2ccc(C)cc2)cc1 | inactive
59 | Cc1ccc(C(=O)/C=C/Nc2cccc(O)c2)cc1 | active
60 | CCN1C(=O)C(CC(=O)N2CCN(C(c3ccccc3)c3ccccc3)CC2)N(CC)C1=O (centres undefined) | inactive
61 | CCCc1ccc(-c2ccc(C(=O)O)cc2)nc1 | inactive
62 | COc1ccc(OC)c(S(=O)(=O)NCCO)c1 | inactive
63 | Cc1nn2cc(-c3ccc(Cl)cc3)nc2s1 | active
64 | CC(C(=O)NC(=O)NC1CCCCC1)N1CCN(c2ccccn2)CC1 (centres undefined) | inactive
65 | CC(C)c1nc(=S)c2ccccc2[nH]1 | inactive
66 | Cc1csc2nc(CSc3nc4ccccc4o3)cn12 | inactive
67 | COC(=O)Cn1c(C)c(C#N)c2ccccc21 | inactive
68 | CCc1ccc2oc(-c3ccc(N)cc3)nc2c1 | active
69 | CN(C)C(=O)CSc1nnc2sc3ccccc3n12 | inactive
70 | O=C(c1cc(-c2ccc(Cl)cc2Cl)on1)N1CCN(C(=O)c2ccco2)CC1 | inactive
71 | CC(=O)Nc1ccccc1OCC(=O)c1cc(C)n(Cc2cccs2)c1C | inactive
72 | Cc1nc2ccccc2nc1N1CCC(C)CC1 | inactive

Row | Compound | outcome
73 | CCCc1ccc(-c2cc(N)n[nH]2)cc1 | inactive
74 | C(=N\n1cnnc1)/c1ccc(OCc2cccc3ccccc23)cc1 | inactive
75 | O=S(=O)(NCc1ccc(Cl)cc1)c1cnc[nH]1 | inactive
76 | c1ccc(-c2noc(-c3ccc4ccccc4c3)n2)cc1 | active
77 | CCOc1cc(N2CCOCC2)c(OCC)cc1NC(=O)CCS(=O)(=O)c1ccc(Cl)cc1 | inactive
78 | CCN1CCN(/C=N/c2nc3c(s2)CCCC3)CC1 | active
79 | CCOC(=O)C(NS(=O)(=O)c1ccc(Br)cc1)C(C)C (centres undefined) | inactive
80 | CCCC1=Nc2cc(C(=O)NCCCOCC)ccc2Sc2ccccc21 | active
81 | COc1ccccc1NC(=O)CSc1nnc(-c2ccccc2)o1 | inactive
82 | COc1ccc(N2CCN(C(=O)CSc3nnc(-c4cccnc4)n3-c3ccc(F)cc3)CC2)cc1 | inactive
83 | Cc1ccc(C(=O)Nc2nc3ccccc3s2)s1 | inactive
84 | COc1cc(-c2nc(-c3cccc(C)c3)no2)cc(OC)c1OC | inactive
85 | O=C(OCn1ncc(Br)c(Br)c1=O)c1ccccc1Cl | inactive
86 | Cc1cc(C)nc(NS(=O)(=O)c2ccc(Br)s2)c1 | inactive
87 | COc1ccc(C(=O)C(CN2CCOCC2)c2ccccc2)cc1F (centres undefined) | inactive
88 | O=C(COc1ccc(Cl)cc1Cl)Nc1ccccn1 | active
89 | O=C1C(=O)c2ccc(-c3ccccc3)cc2-c2ccccc21 | inactive
90 | CC(C)=C1SC(N2CCN(Cc3ccccc3)CC2)=NC1=O | inactive
91 | CCOc1ccc(OCc2ccc(C(=O)NCc3cccnc3)o2)cc1 | inactive
92 | CCOCc1nnc(NC(=O)CCc2ccccc2)s1 | inactive
93 | CCOc1cc(-c2nnc(-c3ccco3)o2)cc(OCC)c1OCC | inactive
94 | Oc1ccc(Nc2nc(-c3ccc4ccccc4c3)cs2)cc1 | active
95 | COc1ccc(CN2CC(C(=O)NCc3cccc(OC)c3)CC2=O)cc1 (centres undefined) | inactive
96 | NC1=NC2(CCC(c3ccccc3)CC2)n2c(nc3ccccc32)N1 (centres undefined) | inactive

Row | Compound | outcome
97 | CC1CC(C)CN(c2oc(-c3ccco3)nc2C#N)C1 (centres undefined) | inactive
98 | CC(=O)N1CCc2cc(S(=O)(=O)CCC(=O)O)ccc21 | inactive
99 | CSCCOC(=O)c1[nH]c2c(c1C)C(=O)CC(c1ccco1)C2 (centres undefined) | active
100 | COC(=O)C1=C(C)N(CCCC(=O)O)C(=O)NC1c1ccccc1Cl (centres undefined) | inactive
101 | Cc1nc(NC(=O)c2cc3c(s2)CCCCC3)sc1C(=O)N(C)C | inactive
102 | COCc1cc(C)nc2sc(C(=O)Nc3nccs3)c(N)c12 | inactive
103 | O=C(Nc1ccc(NC(=O)C2CCCCC2)cn1)c1ccco1 | active
104 | CCCCc1ccc(Nc2nc(CCC)cc(=O)[nH]2)cc1 | inactive
105 | O=C(CN1CCN(c2ccccc2)CC1)Nc1ccccc1C(F)(F)F | inactive
106 | c1cncc(CNc2c3c(nc4nnnn24)CCCC3)c1 | inactive
107 | Cc1c(C(=O)OCC(C)C)[nH]c2c1C(=O)CC(c1ccco1)C2 (centres undefined) | active
108 | COc1cccc(-n2nnnc2SCC(=O)Nc2cccc(C)n2)c1 | inactive
109 | CCN(Cc1ccccc1)S(=O)(=O)c1ccc2oc(C(=O)O)c(C)c2c1 | inactive
110 | CCN(CC)CC(O)COc1ccccc1C(=O)CCc1ccccc1 (centres undefined) | inactive
111 | CCOc1ccccc1OCCCC(=O)Nc1ccc(OC)nc1 | inactive
112 | COc1cc(SC)ccc1C(=O)Nc1ccccc1 | inactive
113 | COc1ccccc1N1CCN(C(=O)CSc2nnc(NC(=O)c3ccco3)s2)CC1 | inactive
114 | CCCn1c(=O)c2ccccc2n2c(SCC(=O)c3cc(C)n(CCOC)c3C)nnc12 | inactive
115 | O=C(Cn1nc(-c2ccccc2F)ccc1=O)NCc1ccc2c(c1)OCO2 | inactive
116 | CC(=O)N(c1ccc(Cl)cc1)c1c[nH]c2ccccc12 | inactive
117 | O=C(NCCc1ccccc1)C1CC(c2ccccc2O)=NO1 (centres undefined) | inactive
118 | Cc1cc(C)n(-c2nnc(C)n2/N=C/c2cc(Br)ccc2OCc2ccccc2)n1 | inactive
119 | COc1ccc(S(=O)(=O)n2nc(-c3cc(OC)c(OC)c(OC)c3)cc2N)cc1OC | inactive
